These results are taken from PubChem BioAssay (EPA / NIEHS).

“And” between values parts separate entries of the source, which are not always exact repeats. Equal entries are not always repeated. Results filed as inconclusive are left out. More than one record can exist for a structure, and the calls need not agree. The source made the active and inactive calls. How the source made its calls: active means hit-call score of the fitted dose curve at least 0.9, where 1 is the maximum; inconclusive means response in the unintended direction; inactive means score below 0.9.

For the experiment, the system named is zebrafish Estrogen Receptor (ER2b), gene 317733. As to the kind of experiment: ATG_zfER2b_XSP2: Attagene TRANS-FACTORIAL Multi-Species (XSP2) HepG2 Assay for zebrafish Estrogen Receptor (ER2b) (AID 2283823).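 Further: fitted upward as reporter gain over DMSO so potency reflects activation.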 As to the method:
ATG_XSP2_multi-species_TRANS is a cell-based, multiplexed assay created by modifying the existing Attagene TRANS-FACTORIAL system to include a panel of nuclear receptors from some or all the following species: human (Homo sapiens), mouse (Mus musculus), frog (Xenopus laevis), zebrafish (Danio rerio), chicken (Gallus gallus), and turtle (Chrysemys picta). The ECOTOX-FACTORIAL format uses HepG2, a human liver cell line, with measurements taken at 24 hours after chemical dosing in a 24-well plate. Xsp2 included 3 nM 6-alpha-fluorotestosterone and 1.5 nM norgestrel to stimulate the androgen receptor.ATG_zfER2b_XSP2 is one of 29 assay components measured or calculated from the ATG_XSP2_multi-species_TRANS assay. It is designed to make measurements of mRNA induction, a form of inducible reporter, as detected with fluorescence intensity signals by Reverse transcription polymerase chain reaction (RT-PCR) and Capillary electrophoresis technology.The assay endpoint ATG_zfER2b_XSP2 was analyzed in the positive analysis fitting direction relative to DMSO as the negative control and baseline of activity. Using a type of inducible reporter, measures of mRNA for gain-of-signal activity can be used to understand the reporter gene at the transcription factor-level as they relate to the gene ER. Furthermore, this assay endpoint can be referred to as a primary readout, because this assay has produced multiple assay endpoints where this one serves a reporter gene function. To generalize the intended target to other relatable targets, this assay endpoint is annotated to the nuclear receptor intended target family, where the subfamily is steroidal.
Human liver HepG2 cells are transiently transfected with multiple reporter transcription units (MRTUs) in 6-well plates using FuGene 6 reagent (Roche; 3 ml FuGene/1 mg DNA). The MRTU constructs are regulated by a cis-regulating element (promoter). […] A major difference between the CIS and TRANS system is that in CIS activities of endogenous TFs are measured, whereas the TRANS assay evaluates changes in activities of exogenous, chimeric NR-Gal4 proteins. […] At the end of 24 hour incubation, total RNA was isolated using TriZol reagent (Invitrogen). The isolated RNA is then reverse-transcribed using oligo(dT) primer and Mo-MLV reverse transcriptase (Invitrogen) with DNAse I (Ambion) treatment for 30 min. The one-tenth of the produced cDNA was amplified by PCR using Taq DNA polymerase (Invitrogen) and two reporter sequence-specific primers. The PCR products were fluorescently labeled by primer extension with 6-arboxyfluorescein (6-FAM) 5'-labeled reporter sequence-specific primer (2 min at 95 C, 20 s at 68 C and 10 min at 72 C) and these products were digested with 5U of HpaI (New England Biolabs) for 2h at 37 C. The fragments were purified using Qiaquick PCR columns (Qiagen), analyzed on an ABI 3130xL genetic analyzer (Applied Biosystems) with peak positions identified by using a set of X-rhodamine (ROX)-labeled MapMarker1000 molecular weight standards (BioVentures). The raw capillary electrophoresis data was processed using Attagraph software (Attagene).
With `c1ccc2c(c1)-c1cccc3cccc-2c13`, the AC50 is 57.8 µM (active) and the result was inactive.
As to `Oc1ccc2ccc3cccc4ccc1c2c34`, the concentration at half-maximal activity (AC50) was 10.6 µM (active) and 7.22 µM (active).
For the compound `Clc1ccc(C(c2ccc(Cl)cc2)C(Cl)Cl)cc1`, the concentration at half-maximal activity (AC50) was 5.29 µM (active).
The same measure, in the same setting: with `CCCCC(CC)COC(=O)c1ccc(C(=O)OCC(CC)CCCC)c(C(=O)OCC(CC)CCCC)c1` (stereo unspecified) the figure was 100 µM (active) and 34.2 µM (active); with `CC(C)(C)C(O)(CCc1ccc(Cl)cc1)Cn1cncn1` (stereo unspecified), 132 µM (active) and 61 µM (active); with `O=[N+]([O-])c1ccc(Oc2ccc(Cl)cc2Cl)cc1`, 67.8 µM (active) and 7.06 µM (active).
For the compound `CCC(C)c1ccc(O)cc1` (stereo unspecified), the concentration at half-maximal activity (AC50) is 21 µM (active) and 12.9 µM (active).
The same measure, in the same setting: with `CCCCCOC(=O)c1ccccc1C(=O)OCCCCC` the figure was 100 µM (active); with `CCCCOC(=O)c1ccccc1C(=O)OCc1ccccc1`, 55.4 µM (active).
Still for that read-out and setting: under `Clc1ccc(C(c2ccc(Cl)cc2)C(Cl)(Cl)Cl)cc1` stands 4.56 µM (active).
